D3 antag: D3 dopamine receptor (human) antagonism | D3R cells, DiscoveRx beta-arrestin luminescence, antagonist mode; stronger effect = lower value | P35462 | max response, negative = inhibition, % | actives 2.5% (n = 360,000); in the data active means max response below about -50%; inconclusive means no clear call, values can overlap the other calls; further: on the % scale 0 is the no-effect control and ±100 the full control effect
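Cells plated overnight at 1500 cells/well, then exposed to library compounds with dopamine controls for 90 minutes at 37 degrees C. DiscoveRx reagent added for 30–60 minutes at room temperature; luminescence read, quantitative HTS format.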
D1 antagonist: blocks dopamine activation of the human D1 receptor. P21728. HEK293 TREx D1 cells, calcium flux, dopamine EC80; stronger effect = lower value. activity change, negative = inhibition, % at 10 µM. actives 3.2% (n = 360,000); in the data active means activity change below about -30%; further: on the % scale 0 is the no-effect control and ±100 the full control effect
Target sequence (P21728 whole entry, looked up): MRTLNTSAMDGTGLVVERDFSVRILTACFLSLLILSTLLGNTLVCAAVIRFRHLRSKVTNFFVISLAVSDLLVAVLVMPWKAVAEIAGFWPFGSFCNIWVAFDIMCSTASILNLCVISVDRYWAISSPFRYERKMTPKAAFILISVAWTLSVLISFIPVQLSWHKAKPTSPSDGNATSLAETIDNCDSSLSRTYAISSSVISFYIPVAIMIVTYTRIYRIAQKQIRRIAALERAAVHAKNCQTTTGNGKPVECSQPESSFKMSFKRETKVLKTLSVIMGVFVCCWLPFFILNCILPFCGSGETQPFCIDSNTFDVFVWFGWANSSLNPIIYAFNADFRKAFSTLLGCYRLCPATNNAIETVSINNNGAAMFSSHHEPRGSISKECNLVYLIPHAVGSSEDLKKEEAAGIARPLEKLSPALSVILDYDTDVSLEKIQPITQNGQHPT
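After overnight tetracycline induction at 30 C, force-coupled D1 HEK293 cells took up a no-wash calcium dye at room temperature. Compounds were added and monitored 180 s, and the response to EC80 dopamine was then recorded.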
D1 ag: agonists of human D1 dopamine receptor; P21728; HEK293 T-REx D1 cells, calcium flux, agonist mode; activation, % at 2 µM; actives 1% (n = 360,000); AID 504660; in the data active means activation above about 30%; further: 0% is about no effect
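Inducible HEK293 T-REx D1 cells, force-coupled to calcium signalling, were plated at 4000 cells/well with tetracycline and held overnight at 30 C. After no-wash calcium dye loading, compound-evoked calcium rise over 180 s flagged agonists.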
DRD3 agonist: agonists of human D3 dopamine receptor; D3R DiscoveRx beta-arrestin cells, luminescence, 90 min; max activation, %; actives 0.58% (n = 410,000); AID 652048; in the data active means max activation above about 30%; further: 0% is about no effect
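Cells at 1500/well, incubated overnight, then treated with pinned compounds (dopamine as control) for 90 min at 37 degrees C. DiscoveRx reagent added for 30 - 60 minutes at room temperature; luminescence read.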
D1 PAM: enhances dopamine response at the human D1 receptor | P21728 | HEK293 TREx D1 cells, calcium flux, dopamine EC20 potentiation | potentiation, % at 10 µM | actives 0.036% (n = 360,000) | AID 504651; in the data active means potentiation above about 30%; further: 0% is about no effect
An asterisk follows results filed as active; ? = inconclusive; / = no result shown. Sampled rows, rich in hits. Any-hit rate of the full collection: about 6.1%.

SMILES	D3 antag	D1 antagonist	D1 ag	DRD3 agonist	D1 PAM
COC(=O)CN1C(=O)S/C(=C/c2ccc(N3CCCCC3)o2)C1=O	?	7	57*	4	6
CCCCNC(=O)CN1CCN(c2ncc(NC(=O)c3ccc(Cl)cc3)cc2C(=O)O)CC1	/	-30	0	-6	2
COc1ccc(-c2csc(-c3c(N)c(C(=O)c4ccccc4)n4ccccc34)n2)cc1	/	-3	0	1	-2
COC(=O)c1scc(-c2ccc(C)cc2)c1S(=O)(=O)N1CCN(c2ccc(OC)cc2)CC1	/	1	1	-2	2
COc1ccc(/C=C2\SC(N)=NC2=O)cc1Br	-6	-17	0	0	-5
N#Cc1ccccc1S(=O)c1ccccc1C(=O)Nc1ccccc1 (centres undefined)	-21	2	3	-11	-5
CCOC(=O)C1CCCN(CC(=O)Nc2c(C(=O)OC)[nH]c3ccc(Br)cc23)C1 (centres undefined)	-51*	-5	2	-15	-4
COc1ccccc1N1CCN(C(=O)c2c(-c3ccccc3)noc2C)CC1	2	-2	3	4	0
CCOC(=O)C1(Cc2ccccc2Cl)CCN(Cc2csc(C(C)=O)c2)CC1	-3	2	3	-18	-2
CC(C)n1nnnc1C1c2ccccc2C(=O)N1Cc1cccnc1 (centres undefined)	7	/	/	11	/
Brc1ccccc1OCCCN1CCCCCC1	-82*	-60*	4	-24	-9
CSC1=NCCN1C(=O)Cc1ccc(Cl)cc1	27	24	2	3	/
CC(C)(C)NC(=O)CN(Cc1ccco1)C(=O)CCC(=O)Nc1nccs1	-5	-31*	1	-4	1
O=C(NC1CCCCC1)c1ccc(CSc2nc3ccncc3n2Cc2ccccc2F)cc1	/	-7	2	-8	-1
COc1ccc(NC(=O)c2n[nH]c(=O)c3ccccc23)cc1S(=O)(=O)N1CCCCC1	-9	-39*	1	-2	-1
OC(COCc1ccccc1F)CN1CCCCC1 (centres undefined)	30	/	/	-6	/
CCN(CC)C(=O)COc1ccc(N(C)S(=O)(=O)c2ccc(NC(C)=O)cc2)cc1	1	-38*	2	-5	-7
Oc1c(CN2CCOCC2)cc(COCc2ccccc2)c2cccnc12	-67*	5	1	-23	3
CN1CCN(C2=Cc3ccccc3Sc3cc(F)ccc32)CC1	0	-62*	8	0	-9
Cc1cccc(NC(=O)Cn2c(/C=C/c3ccccc3)nc3ccccc32)c1	5	-3	6	3	-3
CCOc1ccc(-c2cnc(NCc3cccc(Cl)c3)n2C)cc1	/	18	0	-6	-3
COc1ccccc1NC(=O)c1ccc2oc(=O)c(S(=O)(=O)c3ccccc3)cc2c1	/	-56*	-1	-9	-2
O=C1Nc2ccccc2C1Cc1ccccc1 (centres undefined)	2	6	1	29	3
Cc1cc(NC(=O)C2CC(c3ccc(F)cc3)=NO2)n(-c2ccccc2)n1 (centres undefined)	22	-64*	1	4	/
N#C/C(C(=O)N1CCOCC1)=c1/s/c(=C\c2ccccn2)c(=O)n1-c1ccccc1	6	-26	0	7	-4
SMILES	D3 antag	D1 antagonist	D1 ag	DRD3 agonist	D1 PAM
CCOC(=O)C(C#N)=CN1CCNc2ccccc21	6	/	/	-1	/
O=C(N[C@@H]1CC[C@@H](CCNS(=O)(=O)c2ccc(Cl)cc2)O[C@@H]1CO)c1cccnc1	1	/	/	-6	/
O=Cc1c(NC2CCCCC2)c2ccccc2[nH]c1=O	3	0	5	1	0
Cc1cccn2c(=O)cc(COc3cccc(NC(=O)Nc4cccc(Cl)c4)c3)nc12	/	-59*	1	-9	-2
NC(=O)C1(N2CCCCC2)CCN(Cc2ccc(Br)cc2)CC1	-115*	-11	7	-21	-10
O=C(C[n+]1ccccc1)N1CCCc2ccccc21	-53*	22	3	-5	2
CCN(CC)S(=O)(=O)c1ccc2c(c1)c(=O)c(C(=O)N(C)Cc1ccccc1)cn2C	/	-7	-1	-8	1
O=C1CCN(CCc2ccccc2)CCN1[C@H](CSc1ccc(Br)cc1)Cc1ccccc1	-57*	-8	21	-52	-4
CSc1ncc(C(=O)NCc2cccc(C)c2)c(-c2ccccc2)n1	/	2	4	-11	-2
Fc1ccccc1N1CCN(C(c2ccccn2)c2nnnn2C2CCCCC2)CC1 (centres undefined)	5	23	3	0	4
CCc1c(C)nc(SCC(=O)Nc2nc(-c3ccc(OC)cc3)cs2)[nH]c1=O	29	-33*	9	23	-2
O=C(NNC(=O)c1ccc(Cl)cc1Cl)Nc1ccccc1	-16	-38*	1	2	-15
COc1ccc2[nH]c3c(c2c1)CCN1C(=O)C(CC(=O)NC(C)(C)C)C[C@H](C(=O)N2CCCCC2)[C@@]31CCc1ccccc1 (some centres undefined)	18	/	/	4	/
CCN(CC)c1ccc(/C=C2\SC(N)=NC2=O)cc1	-15	8	60*	-2	0
Nc1ccccc1Sc1ccc(C(=O)c2ccccc2C(=O)O)cc1[N+](=O)[O-]	-16	0	2	4	1
O=C1COc2cc(S(=O)(=O)CCC(=O)N3CCN(c4cccc(Cl)c4)CC3)c(Cl)cc2N1	/	-5	3	4	-2
O=C(CN1C(=O)S/C(=C\C=C\c2ccccc2)C1=O)N1CCOCC1	10	-40*	0	-2	8
CC1Cc2cc(S(=O)(=O)N3CCN(c4ccccc4F)CC3)ccc2N1C(=O)C1CC1 (centres undefined)	0	-22	5	0	-9
O=C1c2cccnc2C(O)N1Cc1ccc(F)cc1 (centres undefined)	-66*	-4	2	4	-1
COc1ccccc1CNS(=O)(=O)c1c(C(=O)N2CCCCC2)c(C)n(C)c1C	1	9	0	0	4
CN(C)c1ccc(/C=C/C(=O)c2cccc(Br)c2)cc1	8	-75*	772*	-17	-11
Cc1ccccc1NC(=O)CSc1nnc2ccc(-c3cccnc3)nn12	-4	-7	1	-1	-3
C[C@H]1COC(=O)[C@H](Cc2ccc(F)cc2)C/C=C\C[C@H](CC(=O)NCCO)C(=O)N1	-18	/	/	30*	/
COC(=O)c1cccc(NC(=O)CSc2nc(=O)cc(N)n2-c2ccccc2)c1	-51*	-25	1	-2	-8
CCOC(=O)c1c(C)sc(-c2c(-c3cccc(Cl)c3)[nH]c3c2c(=O)n(C)c(=O)n3C)c1O	/	-12	315*	8	15
Cc1ccccc1N1CCN(CCCCN2C(=O)C3CCCN3C2=O)CC1 (centres undefined)	-84*	-57*	7	-14	-11
CCOc1ccc(OCC(=O)Nc2ccc(S(N)(=O)=O)cc2)cc1	13	-34*	2	0	-5
CCOC(=O)c1c(-c2ccccc2)csc1NC(=O)c1ccc(S(=O)(=O)N2CC(C)OC(C)C2)cc1 (centres undefined)	15	3	3	14	-5
COc1ccc(NC(=O)CN2CCC(C(=O)c3ccc(C)cc3)CC2)c(OC)c1	-71*	-2	2	-19	-8
